Compound activity deposited in PubChem by National Center for Advancing Translational Sciences (NCATS).
Most compounds without a hit are left out; they make up all but 12% or so of the library.
L3MBTL1 inh – blocks human L3MBTL1; Q9Y468; AlphaScreen L3MBTL1–H3K9me1 peptide binding; Potency, µM (series often up to 57.1 µM), actives largely listed as inhibitors; hit rate 0.66% among 230,000; note: nearly all actives have a fitted effect of over 60% in size
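First, the protein-peptide complex forms for 30 min at room temperature (L3MBTL1 50 nM, biotinylated H3K9me1 peptide 75 nM). Next, compounds are pin-transferred and incubated 30 min. Finally, AlphaScreen beads are added and read after 30 min.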
BAZ2B block – blocks human BAZ2B; AlphaScreen BAZ2B-H3K14Ac peptide displacement; Potency, µM (doses to about 114 µM), usual class: inhibitors; AID 504333; hit rate 4.4% among 360,000; note: nearly all actives have a fitted effect of over 60% in size
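Multi-concentration screen (max 110 uM) measuring displacement of acetylated histone H3 peptide from BAZ2B by AlphaScreen, using 50 nM protein, 50 nM peptide and 10 ug/mL streptavidin donor plus Ni-chelate acceptor beads.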
JMJD2A Tudor inh – inhibitors of human JMJD2A Tudor domain; AID 504339; Potency, µM (titrated, usually from 114 µM), actives largely listed as inhibitors; AlphaScreen JMJD2A-Tudor / H3K4me3 peptide binding; hit rate 4.4% among 390,000; note: nearly all actives have a fitted effect of over 50% in size
Sfp inh – inhibitors of Bacillus subtilis Sfp phosphopantetheinyl transferase | hit rate 3.5% among 310,000 | Q9F4F7 | Potency, µM, hits mostly inhibitors | AID 1490 | Biochemical Sfp PPTase activity, qHTS;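 note: the enzyme is Sfp with the accession as filed and its product quenches rhodamine fluorescence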
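Fluorescence-quenching assay with 15 nM Sfp, 5 uM rhodamine-CoA and 12.5 uM BHQ-2-labelled ybbR peptide in pH 7.6 Hepes/MgCl2 buffer. Enzyme was pre-incubated with compound for 15 min at room temperature. Rate was taken from the 30-min fluorescence change (525/598 nm).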
G9a block – inhibitors of human histone lysine methyltransferase G9a. Q96KQ7. G9a H3K9 monomethylation, AlphaScreen, 2 h. Potency, µM (titrated, usually from 102 µM), hits mostly inhibitors. hit rate 8.8% among 350,000. AID 504332; note: nearly all actives have a fitted effect of over 75% in size
Target sequence (Q96KQ7 913-1193 limits assumed): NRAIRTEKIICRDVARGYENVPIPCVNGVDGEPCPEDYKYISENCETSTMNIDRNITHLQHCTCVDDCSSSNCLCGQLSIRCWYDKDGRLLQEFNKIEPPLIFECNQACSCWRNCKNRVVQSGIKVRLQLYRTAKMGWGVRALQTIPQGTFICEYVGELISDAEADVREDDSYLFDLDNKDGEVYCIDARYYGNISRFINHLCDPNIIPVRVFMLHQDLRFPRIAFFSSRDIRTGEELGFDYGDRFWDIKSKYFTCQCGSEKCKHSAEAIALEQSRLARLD
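Using a bead-based AlphaScreen, monomethylated H3K9 product from 2 h room-temperature reactions (G9a 20 nM, peptide 500 nM, SAM 20 uM) was detected with 0.5 ug/mL rabbit anti-H3K9me1 antibody.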
HP1b chromo inh – HP1-beta chromodomain-methylated histone interaction inhibition; P83916; AlphaScreen HP1-beta / biotin-H3K9me3 peptide binding; Potency, µM (titrated, usually from 114 µM), most hits filed as inhibitors; hit rate 0.56% among 390,000; note: nearly all actives have a fitted effect of over 70% in size
Target sequence (P83916 whole entry, looked up): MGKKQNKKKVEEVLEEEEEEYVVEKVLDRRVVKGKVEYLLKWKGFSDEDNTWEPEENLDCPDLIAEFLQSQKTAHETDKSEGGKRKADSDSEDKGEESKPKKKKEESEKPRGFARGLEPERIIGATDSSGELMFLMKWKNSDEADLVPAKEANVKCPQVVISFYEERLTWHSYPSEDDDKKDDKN
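Compound inhibition of the preformed complex between 50 nM HP1-beta and 50 nM biotinylated H3K9me3 peptide was read by AlphaScreen. Buffer was PBS pH 7.4 with 0.01% Tween-20. Incubations ran 30 min at room temperature, with 10 ug/mL donor/acceptor beads.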
Of the large screens only hits and unclear results are named; the others gave an inactive call; ! = not confirmed by another sample. Calls come from the whole dose curve; as a rule, active = well fitted curve in the direction sought with a large enough effect; inconclusive = small, poorly fitted or top-dose-only effect, or another doubt; inactive = no such curve, though single readings can be large; an effect the other way counts as inactive or inconclusive.

O=C(O)c1ccccc1SC1CC(=O)N(c2ccc3c(c2)OCO3)C1=O (stereo not drawn)	Sfp inh 50.1µM, G9a block 1.58µM
CCn1cc(C(=O)O)c(=O)c2cc(F)c(N3CCN(C(=S)NC(=O)c4ccccc4Br)CC3)cc21	BAZ2B block 70.8µM (no result: L3MBTL1 inh)
CC1(C)Cc2c(c(N3CCOCC3)nc3sc(C(=O)Nc4cccc(Cl)c4)c(N)c23)CO1	Sfp inh 45µM, G9a block 79µM (no result: L3MBTL1 inh)
CCc1oc(C(=O)O)cc1COC	L3MBTL1 inh inconclusive, BAZ2B block inconclusive, JMJD2A Tudor inh inconclusive, G9a block 45µM
O=C1/C(=C/c2ccccn2)SC(=S)N1N1CCOCC1	BAZ2B block inconclusive, Sfp inh inconclusive, G9a block 56µM
O=c1[nH]c(CN2CCN(C/C=C/c3ccccc3)CC2)nc2cc(Cl)ccc12	JMJD2A Tudor inh inconclusive (no result: L3MBTL1 inh)
c1ccc(CN=C2NN=C(c3ccccc3)CS2)cc1	BAZ2B block inconclusive, JMJD2A Tudor inh inconclusive, G9a block 40µM
c1ccc2c(c1)CCN(c1nc3cc4c(cc3s1)OCO4)C2	BAZ2B block inconclusive, Sfp inh inconclusive, G9a block 3.16µM
O=C(Oc1ccccc1)n1c(=S)oc2ccccc21	JMJD2A Tudor inh 20µM, G9a block 3.55µM
OC1NC(=S)N(c2ccccc2)C1O (stereo not drawn)	none (no result: G9a block)
Cc1ccc2nc(SCC(=O)Nc3ccc(C#N)cc3)[nH]c2c1	none (no result: L3MBTL1 inh, Sfp inh)
CCOc1cc(C2C(C(=O)OC)=C(C)NC3=C2C(=O)c2ccccc23)c(Br)cc1OC (stereo not drawn)	none (no result: L3MBTL1 inh, Sfp inh)
CC1(C)CC(=O)C2=C(C1)N(Cc1ccco1)C(=O)C2(NC(=O)c1cccnc1)C(F)(F)F (stereo not drawn)	Sfp inh 22.4µM, G9a block inconclusive
S=C(NCc1ccccc1)Nc1cccc(Cl)c1	none
CC1(C)C[C@@H]1C(=O)N/C(=C\CCCCSC[C@H](N)C(=O)O)C(=O)O	Sfp inh 79.4µM
COc1cccc(NC(=O)C2CCN(S(=O)(=O)c3c(C)noc3C)CC2)c1	none (no result: L3MBTL1 inh, Sfp inh)
CCN1CCC[C@@H](OC(=O)C(c2ccccc2)c2ccccc2)C1	none (no result: L3MBTL1 inh, BAZ2B block, JMJD2A Tudor inh, HP1b chromo inh)
Cc1cc(C)cc(NC(=O)CSc2nnc(-c3cc4occc4n3C)n2-c2ccccc2C)c1	G9a block inconclusive (no result: L3MBTL1 inh, Sfp inh)
CC(=O)Nc1cccc(NC(=O)C2C3C=CC(C3)C2C(=O)O)c1 (stereo not drawn)	none (no result: L3MBTL1 inh)
COc1cccc2c1Oc1ncccc1N(C(=O)CCC(=O)NCc1ccc(C)cc1)C2	G9a block 5.62µM! (no result: L3MBTL1 inh)
CN(C)c1ccc(S(=O)(=O)N(C)C)cc1NC(=O)Cc1cccc2ccccc12	none (no result: L3MBTL1 inh)
CCOc1cc(/C=N/O)ccc1OCC(=O)Nc1cccc(C)c1	none
O=C(O)c1ccc(S(=O)(=O)/N=C2\C=C(Nc3ccccc3F)C(=O)c3ccccc32)cc1	BAZ2B block 22µM, JMJD2A Tudor inh 40µM, Sfp inh inconclusive, G9a block 13µM, HP1b chromo inh 40µM (no result: L3MBTL1 inh)
CC(C)CNS(=O)(=O)c1ccc(CCC(=O)NCc2ccncc2)cc1	none (no result: G9a block)
O=C(Nc1cccc(NC(=O)c2ccccc2)n1)c1ccccc1	none
O=C(CN1CCN(Cc2ccccc2Cl)CC1)N/N=C/c1ccccn1	G9a block 50µM
O=C(CCc1nnc(-c2ccccc2)o1)NCC1CCN(C2CCCC2)CC1	none
Cc1coc2cc3oc(=O)c(CC(=O)NCc4cccc(Cl)c4)c(C)c3cc12	none (no result: L3MBTL1 inh, Sfp inh)
CCOC(=O)C(NCc1ccccn1)(NC(=O)c1cccnc1)C(F)(F)F (stereo not drawn)	BAZ2B block 56µM, JMJD2A Tudor inh 63µM, Sfp inh inconclusive (no result: L3MBTL1 inh)
